Common to all, as to experiment: PBM; 200 nM protein, PBS
Holding throughout (conditions): dsDNA, one strand shown

Test [1] concerns the target HOXB4 (Homo sapiens, UniProt P17483 148-234).
Test [2] has as its target HOXB4 (Homo sapiens, UniProt P17483 148-234, V174I).
For test [3], the target named is HOXA2 (Homo sapiens, UniProt O43364 129-215, R185T).
Test [4] deals with HOXA2 (Homo sapiens, UniProt O43364 129-215, R185K).
Test [5] concerns the target HOXA2 (Homo sapiens, UniProt O43364 129-215, Y150S).
Test [6] concerns the target HOXA2 (Homo sapiens, UniProt O43364 129-215).
Test [7] concerns the target T1, VENTX (Homo sapiens, UniProt O95231 78-163, R121Q).
T1 sequence: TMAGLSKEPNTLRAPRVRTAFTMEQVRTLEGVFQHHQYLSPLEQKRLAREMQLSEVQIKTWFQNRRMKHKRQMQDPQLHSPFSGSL

The target of test [8] is HOXA4 (Homo sapiens, UniProt Q00056 201-287, W262R).
Test [9] concerns the target T2, VENTX (Homo sapiens, UniProt O95231 78-163, Y115F).
T2 sequence: T1 sequence with Y38F, Q44R

Test [10] addresses HOXA4 (Homo sapiens, UniProt Q00056 201-287, R217L).
The target in test [11] is HOXA4 (Homo sapiens, UniProt Q00056 201-287).
Test [12] deals with VAX1 (Homo sapiens, UniProt Q5SQQ9 86-172).
In test [13] the target is VAX1 (Homo sapiens, UniProt Q5SQQ9 86-172, T142I).
Test [14] addresses HOXA4 (Homo sapiens, UniProt Q00056 201-287, W262F).
Test [15] deals with VAX1 (Homo sapiens, UniProt Q5SQQ9 86-172, K157R).
A further test deals with HESX1 (Homo sapiens, UniProt Q9UBX0 95-180, F115L).

Residue numbers refer to the chain shown, from its start.

Sequence of HOXA2 (Homo sapiens, UniProt O43364 129-215, R185T) (O43364 129-215 R185T): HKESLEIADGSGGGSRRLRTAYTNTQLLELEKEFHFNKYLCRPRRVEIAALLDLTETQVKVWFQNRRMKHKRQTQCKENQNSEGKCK
Sequence of HOXA2 (Homo sapiens, UniProt O43364 129-215) (O43364 129-215): as the sequence (O43364 129-215 R185T) above, with T57R counted along it
Sequence of HOXB4 (Homo sapiens, UniProt P17483 148-234, V174I) (P17483 148-234 V174I): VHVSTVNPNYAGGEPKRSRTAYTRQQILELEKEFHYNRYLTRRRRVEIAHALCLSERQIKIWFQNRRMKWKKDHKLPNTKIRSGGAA
Sequence of HOXA4 (Homo sapiens, UniProt Q00056 201-287) (Q00056 201-287): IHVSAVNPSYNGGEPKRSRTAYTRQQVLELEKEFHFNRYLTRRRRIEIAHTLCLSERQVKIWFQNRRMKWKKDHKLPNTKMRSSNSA
Sequence of HOXA4 (Homo sapiens, UniProt Q00056 201-287, W262F) (Q00056 201-287 W262F): as the sequence (Q00056 201-287) above, with W62F counted along it
Sequence of HOXA4 (Homo sapiens, UniProt Q00056 201-287, R217L) (Q00056 201-287 R217L): as the sequence (Q00056 201-287) above, with R17L counted along it
Sequence of VAX1 (Homo sapiens, UniProt Q5SQQ9 86-172) (Q5SQQ9 86-172): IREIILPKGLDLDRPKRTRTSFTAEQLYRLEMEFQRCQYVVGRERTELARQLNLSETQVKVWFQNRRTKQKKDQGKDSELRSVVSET
Sequence of HOXB4 (Homo sapiens, UniProt P17483 148-234) (P17483 148-234): as the sequence (P17483 148-234 V174I) above, with I27V counted along it
Sequence of HOXA2 (Homo sapiens, UniProt O43364 129-215, Y150S) (O43364 129-215 Y150S): as the sequence (O43364 129-215 R185T) above, with Y22S, T57R counted along it
Sequence of HOXA2 (Homo sapiens, UniProt O43364 129-215, R185K) (O43364 129-215 R185K): as the sequence (O43364 129-215 R185T) above, with T57K counted along it
Sequence of VAX1 (Homo sapiens, UniProt Q5SQQ9 86-172, T142I) (Q5SQQ9 86-172 T142I): as the sequence (Q5SQQ9 86-172) above, with T57I counted along it
Sequence of VAX1 (Homo sapiens, UniProt Q5SQQ9 86-172, K157R) (Q5SQQ9 86-172 K157R): as the sequence (Q5SQQ9 86-172) above, with K72R counted along it
Sequence of HOXA4 (Homo sapiens, UniProt Q00056 201-287, W262R) (Q00056 201-287 W262R): as the sequence (Q00056 201-287) above, with W62R counted along it
Sequence of HESX1 (Q9UBX0 95-180 F115L): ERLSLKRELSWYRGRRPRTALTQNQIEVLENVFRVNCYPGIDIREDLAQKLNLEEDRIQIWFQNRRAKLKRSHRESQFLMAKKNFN

With CCGCCTAG, the binding signal is 7.58 upbm affinity estimate (log intensity, higher = more binding, comparable within an allelic series) in the test with HOXB4 [1] and 7.95 upbm affinity estimate (log intensity, higher = more binding, comparable within an allelic series) in the test with HOXB4 [2].

On to CGTGCCTC, for which the binding signal with HOXB4 [1] is 7.37 upbm affinity estimate (log intensity, higher = more binding, comparable within an allelic series); with HOXB4 [2], 7.39 upbm affinity estimate (log intensity, higher = more binding, comparable within an allelic series).

In the case of CCCCCTCG, the binding signal was 7.86 upbm affinity estimate (log intensity, higher = more binding, comparable within an allelic series) with HOXB4 [1]; 7.09 upbm affinity estimate (log intensity, higher = more binding, comparable within an allelic series) in the test with HOXA2 [3]; 7.85 upbm affinity estimate (log intensity, higher = more binding, comparable within an allelic series) in the test with HOXB4 [2]; 10.2 upbm affinity estimate (log intensity, higher = more binding, comparable within an allelic series) with HOXA2 [4]; 10.3 upbm affinity estimate (log intensity, higher = more binding, comparable within an allelic series) in the test with HOXA2 [5]; 7.14 upbm affinity estimate (log intensity, higher = more binding, comparable within an allelic series) with HOXA2 [6].

For the sequence GCCGCTCC, the binding signal in the test with HOXB4 [1] is 7.92 upbm affinity estimate (log intensity, higher = more binding, comparable within an allelic series); in the test with HOXB4 [2], 7.92 upbm affinity estimate (log intensity, higher = more binding, comparable within an allelic series).

On to GCTAATGA, for which the binding signal with HOXB4 [1] is 13.3 upbm affinity estimate (log intensity, higher = more binding, comparable within an allelic series); in the test with VENTX [7] it was 11.9 upbm affinity estimate (log intensity, higher = more binding, comparable within an allelic series); with HOXA4 [8] it was 10.5 upbm affinity estimate (log intensity, higher = more binding, comparable within an allelic series); with VENTX [9] it was 11.9 upbm affinity estimate (log intensity, higher = more binding, comparable within an allelic series); with HOXA2 [3], 13.1 upbm affinity estimate (log intensity, higher = more binding, comparable within an allelic series); in the test with HOXA4 [10], 12.1 upbm affinity estimate (log intensity, higher = more binding, comparable within an allelic series). Also, the binding signal is 14 upbm affinity estimate (log intensity, higher = more binding, comparable within an allelic series) with HOXB4 [2]; 13.6 upbm affinity estimate (log intensity, higher = more binding, comparable within an allelic series) with HOXA2 [4]; 13.9 upbm affinity estimate (log intensity, higher = more binding, comparable within an allelic series) in the test with HOXA4 [11]; 13.5 upbm affinity estimate (log intensity, higher = more binding, comparable within an allelic series) in the test with VAX1 [12]; 13.3 upbm affinity estimate (log intensity, higher = more binding, comparable within an allelic series) with VAX1 [13]; 10.8 upbm affinity estimate (log intensity, higher = more binding, comparable within an allelic series) with HOXA2 [5]. Besides, the binding signal with HOXA4 [14] is 11.9 upbm affinity estimate (log intensity, higher = more binding, comparable within an allelic series); with HOXA2 [6], 12.8 upbm affinity estimate (log intensity, higher = more binding, comparable within an allelic series); in the test with VAX1 [15] it was 13.4 upbm affinity estimate (log intensity, higher = more binding, comparable within an allelic series).

On to ATCGATTA, for which the binding signal with HOXB4 [1] was 13.1 upbm affinity estimate (log intensity, higher = more binding, comparable within an allelic series); in the test with VENTX [7], 11.7 upbm affinity estimate (log intensity, higher = more binding, comparable within an allelic series); in the test with VENTX [9], 11.3 upbm affinity estimate (log intensity, higher = more binding, comparable within an allelic series); in the test with HOXA2 [3] it was 12.6 upbm affinity estimate (log intensity, higher = more binding, comparable within an allelic series); with HOXA4 [10], 12 upbm affinity estimate (log intensity, higher = more binding, comparable within an allelic series); in the test with HOXB4 [2] it was 13.8 upbm affinity estimate (log intensity, higher = more binding, comparable within an allelic series). Also, the binding signal is 13.1 upbm affinity estimate (log intensity, higher = more binding, comparable within an allelic series) with HOXA2 [4] and 11 upbm affinity estimate (log intensity, higher = more binding, comparable within an allelic series) with HOXA4 [14].

On to CGGTTCCC, for which the binding signal with HOXB4 [1] is 7.65 upbm affinity estimate (log intensity, higher = more binding, comparable within an allelic series); with HOXB4 [2], 7.57 upbm affinity estimate (log intensity, higher = more binding, comparable within an allelic series).

For ATCATTAG, the binding signal with HOXB4 [1] was 13.5 upbm affinity estimate (log intensity, higher = more binding, comparable within an allelic series); with VENTX [7] it was 11.7 upbm affinity estimate (log intensity, higher = more binding, comparable within an allelic series); in the test with HOXA4 [8] it was 10.6 upbm affinity estimate (log intensity, higher = more binding, comparable within an allelic series); with VENTX [9], 11.8 upbm affinity estimate (log intensity, higher = more binding, comparable within an allelic series); in the test with HOXA2 [3] it was 12.9 upbm affinity estimate (log intensity, higher = more binding, comparable within an allelic series); in the test with HOXA4 [10] it was 12.3 upbm affinity estimate (log intensity, higher = more binding, comparable within an allelic series). Moreover, the binding signal with HOXB4 [2] was 14.2 upbm affinity estimate (log intensity, higher = more binding, comparable within an allelic series); in the test with HOXA2 [4], 13.6 upbm affinity estimate (log intensity, higher = more binding, comparable within an allelic series); in the test with HOXA4 [11] it was 14.1 upbm affinity estimate (log intensity, higher = more binding, comparable within an allelic series); with VAX1 [12], 13.2 upbm affinity estimate (log intensity, higher = more binding, comparable within an allelic series); with VAX1 [13], 13.1 upbm affinity estimate (log intensity, higher = more binding, comparable within an allelic series); with HOXA2 [5], 10.9 upbm affinity estimate (log intensity, higher = more binding, comparable within an allelic series). Besides, the binding signal in the test with HOXA4 [14] was 12 upbm affinity estimate (log intensity, higher = more binding, comparable within an allelic series); with HOXA2 [6], 12.7 upbm affinity estimate (log intensity, higher = more binding, comparable within an allelic series); with VAX1 [15], 13.1 upbm affinity estimate (log intensity, higher = more binding, comparable within an allelic series).

Take GGAGCTCC: the binding signal was 7.69 upbm affinity estimate (log intensity, higher = more binding, comparable within an allelic series) with HOXB4 [1]; 7.37 upbm affinity estimate (log intensity, higher = more binding, comparable within an allelic series) in the test with HOXB4 [2]; 7.36 upbm affinity estimate (log intensity, higher = more binding, comparable within an allelic series) with VAX1 [12]; 7.59 upbm affinity estimate (log intensity, higher = more binding, comparable within an allelic series) with VAX1 [13]; 7.58 upbm affinity estimate (log intensity, higher = more binding, comparable within an allelic series) in the test with VAX1 [15].

Take ATTATTAA: the binding signal in the test with HOXB4 [1] is 12.9 upbm affinity estimate (log intensity, higher = more binding, comparable within an allelic series); with HOXB4 [2], 13.6 upbm affinity estimate (log intensity, higher = more binding, comparable within an allelic series); with HESX1, 7.79 upbm affinity estimate (log intensity, higher = more binding, comparable within an allelic series).

On to CCTACAGG, for which the binding signal with HOXB4 [1] is 7.69 upbm affinity estimate (log intensity, higher = more binding, comparable within an allelic series); with HOXB4 [2] it was 7.75 upbm affinity estimate (log intensity, higher = more binding, comparable within an allelic series).

On to ACCATTAA, for which the binding signal is 13.1 upbm affinity estimate (log intensity, higher = more binding, comparable within an allelic series) with HOXB4 [1]; 10.6 upbm affinity estimate (log intensity, higher = more binding, comparable within an allelic series) with HOXA4 [8]; 12 upbm affinity estimate (log intensity, higher = more binding, comparable within an allelic series) with HOXA4 [10]; 13.7 upbm affinity estimate (log intensity, higher = more binding, comparable within an allelic series) with HOXB4 [2]; 14 upbm affinity estimate (log intensity, higher = more binding, comparable within an allelic series) in the test with HOXA4 [11]; 11.4 upbm affinity estimate (log intensity, higher = more binding, comparable within an allelic series) with HOXA4 [14].

Take GTCATTAA: the binding signal with HOXB4 [1] was 13.3 upbm affinity estimate (log intensity, higher = more binding, comparable within an allelic series); with VENTX [7], 12.1 upbm affinity estimate (log intensity, higher = more binding, comparable within an allelic series); with HOXA4 [8], 10.9 upbm affinity estimate (log intensity, higher = more binding, comparable within an allelic series); with VENTX [9] it was 12.1 upbm affinity estimate (log intensity, higher = more binding, comparable within an allelic series); in the test with HOXA2 [3], 13.2 upbm affinity estimate (log intensity, higher = more binding, comparable within an allelic series); with HOXA4 [10] it was 12.9 upbm affinity estimate (log intensity, higher = more binding, comparable within an allelic series). In addition, the binding signal is 13.9 upbm affinity estimate (log intensity, higher = more binding, comparable within an allelic series) in the test with HOXB4 [2]; 13.8 upbm affinity estimate (log intensity, higher = more binding, comparable within an allelic series) with HOXA2 [4]; 14.1 upbm affinity estimate (log intensity, higher = more binding, comparable within an allelic series) in the test with HOXA4 [11]; 13.4 upbm affinity estimate (log intensity, higher = more binding, comparable within an allelic series) in the test with VAX1 [12]; 13.4 upbm affinity estimate (log intensity, higher = more binding, comparable within an allelic series) in the test with VAX1 [13]; 11 upbm affinity estimate (log intensity, higher = more binding, comparable within an allelic series) with HOXA2 [5]. The binding signal is 12.6 upbm affinity estimate (log intensity, higher = more binding, comparable within an allelic series) in the test with HOXA4 [14]; 12.9 upbm affinity estimate (log intensity, higher = more binding, comparable within an allelic series) in the test with HOXA2 [6]; 13.3 upbm affinity estimate (log intensity, higher = more binding, comparable within an allelic series) with VAX1 [15].

Take GCTCGTTA: the binding signal in the test with HOXB4 [1] was 11.4 upbm affinity estimate (log intensity, higher = more binding, comparable within an allelic series); in the test with VENTX [7], 10.1 upbm affinity estimate (log intensity, higher = more binding, comparable within an allelic series); in the test with HOXB4 [2] it was 11.6 upbm affinity estimate (log intensity, higher = more binding, comparable within an allelic series).

The values are drawn from article PMC11006913.
